The whole screen tested about 310,000 compounds, of which about 14,000 (4.5%) showed an effect of 50% or more. The effect is printed as a negative number. What follows is part of a selection rich in strong results, with near analogues and random picks from the rest.
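Also: peak tail current of the secondary pulse compared with the same well before compound.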

The target in the assay is human ether-à-go-go-related gene (hERG) potassium channel (human, UniProt Q12809). The assay is described as follows: primary screen, population patch clamp on CHO cells stably expressing hERG; higher = less effect of the substance.
Sequence of human ether-à-go-go-related gene (hERG) potassium channel (Q12809 whole entry, looked up): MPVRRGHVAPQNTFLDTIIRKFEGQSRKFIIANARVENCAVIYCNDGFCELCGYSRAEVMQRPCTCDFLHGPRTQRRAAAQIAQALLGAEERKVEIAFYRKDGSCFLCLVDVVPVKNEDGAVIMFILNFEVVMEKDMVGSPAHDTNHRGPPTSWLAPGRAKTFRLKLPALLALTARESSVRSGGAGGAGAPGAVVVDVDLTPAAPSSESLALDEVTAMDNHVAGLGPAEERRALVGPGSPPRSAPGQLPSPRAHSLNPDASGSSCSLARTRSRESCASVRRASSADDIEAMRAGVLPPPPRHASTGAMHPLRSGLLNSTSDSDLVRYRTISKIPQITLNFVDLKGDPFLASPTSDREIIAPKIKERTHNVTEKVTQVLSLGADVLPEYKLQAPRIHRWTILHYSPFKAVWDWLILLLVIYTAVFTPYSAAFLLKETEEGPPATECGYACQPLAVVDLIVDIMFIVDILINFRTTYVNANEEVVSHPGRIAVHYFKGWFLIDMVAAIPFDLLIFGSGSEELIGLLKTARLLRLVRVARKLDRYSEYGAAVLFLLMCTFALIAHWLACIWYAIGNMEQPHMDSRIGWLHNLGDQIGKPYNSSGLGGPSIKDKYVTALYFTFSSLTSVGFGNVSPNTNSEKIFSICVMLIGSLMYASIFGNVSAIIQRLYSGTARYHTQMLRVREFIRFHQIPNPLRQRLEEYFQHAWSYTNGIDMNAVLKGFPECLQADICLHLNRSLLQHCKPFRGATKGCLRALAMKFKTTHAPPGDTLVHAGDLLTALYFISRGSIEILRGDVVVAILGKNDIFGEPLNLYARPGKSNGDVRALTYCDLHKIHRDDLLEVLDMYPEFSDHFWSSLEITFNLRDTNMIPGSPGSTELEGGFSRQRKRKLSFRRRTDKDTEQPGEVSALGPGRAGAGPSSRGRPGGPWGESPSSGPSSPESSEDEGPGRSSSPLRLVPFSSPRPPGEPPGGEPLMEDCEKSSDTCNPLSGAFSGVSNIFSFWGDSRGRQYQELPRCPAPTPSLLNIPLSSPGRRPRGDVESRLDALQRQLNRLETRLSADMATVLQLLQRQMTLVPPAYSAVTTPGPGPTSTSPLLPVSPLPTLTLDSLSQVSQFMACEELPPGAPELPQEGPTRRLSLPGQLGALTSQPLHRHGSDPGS
In the case of `COc1ccc([N+](=O)[O-])cc1C(=O)C(=O)c1ccccc1`, the “hERG current change (%, negative = inhibition) at 10uM” value is reported as 8.56%.
As for `CCc1ccccc1NC(=O)CN1CCN(C(=O)CNC(=O)c2ccc(-c3ccccc3)cc2)CC1`, the “hERG current change (%, negative = inhibition) at 10uM” value is reported as -57%.
The same measure for `O=[N+]([O-])c1ccc(Nc2ccccc2)c2nonc12`: -8.36%.
For `Cc1ccc(NS(=O)(=O)c2cccc(C(=O)NCC(c3ccc(F)cc3)N3CCOCC3)c2)cc1` (centres unmarked) the value was -16.8%; for `CC(C)C1N=C2c3ccccc3N=C(SCC#N)N2C1=O` (centres unmarked), 5.14%; for `CC(C)c1nc2oc3c(NCC4CCCO4)ncnc3c2c2c1CCC2` (centres unmarked), -27.4%.
As to `Cc1c(Br)c([N+](=O)[O-])nn1CC(=O)NCc1ccccc1`, the “hERG current change (%, negative = inhibition) at 10uM” value was -2.99%.
For `Cc1cccc(-c2n[nH]c(=S)n2/N=C/c2ccco2)c1` the value was 2.87%; for `O=C(O)CCn1cc(/C=C2\SC(=S)NC2=O)c(-c2ccccc2)n1`, 21.8%.
With `CCC(C)(C)NC(=O)C(c1cccnc1)N(C(=O)c1csnn1)c1ccccc1` (centres unmarked), the “hERG current change (%, negative = inhibition) at 10uM” value is -22.7%.
For `O=C(c1ccc(Cl)c(S(=O)(=O)N2CCCC2)c1)N1CCN(c2ccccc2)CC1` the value was -8.69%; for `Cc1nc(Br)c(Br)c(C)c1Br`, 14.4%; for `COc1ccc(-c2cc3ccccc3n2CC(O)CN2CCCCC2)cc1.O=C(O)C(=O)O` (centres unmarked), -79.6%.
The same measure for `O=C(CN1C(=O)c2ccccc2S1(=O)=O)c1ccc(OC(F)F)cc1`: -23%; for `N#Cc1ccccc1NC(=S)NC(=O)c1cccnc1`: 13.7%.
For `COc1ccc(C(=O)ON=C2CCN(C)CC2)cc1.Cl` the value was 12.8%; for `CCOC(=O)c1nc(C)n(-c2cc(Cl)cc(Cl)c2)n1`, -17.5%; for `CCOC(=O)c1cc2c(=O)n3ccccc3nc2n(CCCOC)c1=NC(=O)c1cccnc1`, -68%.
Turning to `Cc1cccc(C)c1OCC(O)CN1CCc2ccccc2C1.Cl` (centres unmarked), the “hERG current change (%, negative = inhibition) at 10uM” value is reported as -64.2%.
The same measure for `CN(c1ccc(-c2csc(NC(=O)C3CC(=O)N(Cc4ccco4)C3)n2)cc1)S(C)(=O)=O` (centres unmarked): -19%; for `Cc1ccc(O)c(NC(=O)c2ccc3c(c2)C(=O)N(Cc2ccco2)C3=O)c1`: 3.81%.
For `CC(C)(C)n1nnnc1C(c1ccc(C(F)(F)F)cc1)N(Cc1ccc(F)cc1)Cc1ccco1` (centres unmarked) the value was 8.86%.
For the compound `CCOC(=O)C1(CCOC)CCN(Cc2cnc(-c3cccc(C)c3)nc2)CC1`, the “hERG current change (%, negative = inhibition) at 10uM” value came to -5.81%.
`Cc1ccc2oc(=O)c3cc(C(=O)NCCCN4CCCCCC4)sc3c2c1`: the “hERG current change (%, negative = inhibition) at 10uM” value is given as -40.2%.
For `O=C(Nc1ccc(Br)cc1Br)c1cccc2c1C(=O)N(C1CCCCC1)C2` the value was 12.8%; for `O=[N+]([O-])c1ccc(O)c(-c2nn[nH]n2)c1`, 1.52%.
For `O=S(=O)(NCc1ccco1)c1cccc2cccnc12` the value was -22.3%.
For `Cc1cc(CN2CCN(CC(=O)Nc3cc(C(F)(F)F)ccc3-n3cncn3)CC2)no1` the value was -69.8%; for `O=C(COc1ccc([N+](=O)[O-])cc1)Nc1ccc(S(=O)(=O)N2CCOCC2)cc1`, -53.8%.
Regarding `CC(C)Cc1nc(SCc2cccnc2)c2c(=O)n(C)c(=O)n(C)c2n1`, the “hERG current change (%, negative = inhibition) at 10uM” value is on record as -8.32%.
For `CCn1c(SCC(=O)Nc2ccccc2C)nnc1-c1ccccc1O`, the “hERG current change (%, negative = inhibition) at 10uM” value is recorded as 1.99%.
For `N/C(=N\OC(=O)CCCOc1ccccc1)c1ccccc1` the value was 7.28%; for `CCC(=O)N1CCN(c2ccccc2NC(=S)NC(=O)c2cccc([N+](=O)[O-])c2)CC1`, -69.9%.
The same measure for `O=C(/C=C/c1ccc([N+](=O)[O-])cc1)N1CCN(Cc2ccccc2)CC1`: -66.8%; for `COc1ccc(CN(C(=O)CN2C(=O)c3ccccc3S2(=O)=O)C(C(=O)NCC2CCCO2)c2ccncc2)cc1` (centres unmarked): -10.3%.
For the compound `O=S(=O)(NCc1ccc2c(c1)OCO2)c1cccc(S(=O)(=O)N2CCOCC2)c1`, the “hERG current change (%, negative = inhibition) at 10uM” value is 10.6%.
The same measure for `CCN(CC)S(=O)(=O)c1ccc(Cl)c(C(=O)Oc2cccnc2)c1`: -36.8%; for `COc1ccc(-c2onc(C)c2-c2cnn(-c3ccccc3)c2)c(O)c1`: 3.71%.
For `O=C(O)/C=C/c1ccccc1Oc1ccc(Cl)cc1Cl` the value was -8.85%; for `CCOC(=O)C1(CCOC)CCN(Cc2ccc(COC)o2)CC1`, 32.9%.
For `CCCCN(CC)Cc1c(C)[nH]c2ccccc2c1=O` the value was -20.7%; for `OC(COCc1cccs1)CN1CCN(c2ccccc2Cl)CC1` (centres unmarked), -71%.
`CC(NC(=O)CSC1=NCCS1)c1ccccc1` (centres unmarked): the “hERG current change (%, negative = inhibition) at 10uM” value is recorded as 14.3%.
The same measure for `O=C(N/N=C1\C(=O)c2cccc3cccc1c23)c1ccc(O)cc1`: 8.35%; for `CC(O)CNc1nc2c(c(=O)n(C)c(=O)n2C)n1C/C=C/c1ccccc1` (centres unmarked): -13.7%; for `Brc1ccc(OCCCCCN2CCOCC2)cc1.O=C(O)C(=O)O`: -63.8%.
For `CCC(C)c1ccc(NC(=O)C/C(C)=N/NC(=O)c2cnccn2)cc1` (centres unmarked) the value was -17.2%.
For `O=C(Nc1cc(-c2nc3ccccc3s2)ccc1Cl)c1ccc2c(c1)OCO2` the value was 7.51%.
On to `Cc1ccc(NC(=O)C2CCCN(S(=O)(=O)c3c(C)noc3/C=C/N(C)C)C2)cc1F` (centres unmarked), for which the “hERG current change (%, negative = inhibition) at 10uM” value stood at -1.44%.
The same measure for `CCS(=O)(=O)N1CCC(C(=O)N2CCC3(CC2)OCCO3)CC1`: 6.65%; for `COc1cccc(C(=O)NN2C(=S)N(c3ccccc3)C(=O)C2CC(N)=O)c1` (centres unmarked): 16.2%; for `N#Cc1ccccc1OCCCNC1CCCC1.O=C(O)C(=O)O`: -11.5%.
The same measure for `COC(=O)c1[nH]c2cc(OC)ccc2c1NC(=O)CN1CCN(c2cccc(C)c2)C(C)C1` (centres unmarked): -0.154%; for `Cc1ncc(CN2CCC(CO)(CCOc3ccccc3)CC2)s1`: -70.1%.
Turning to `CC(C)Oc1ccc(C(CC(=O)O)NC(=O)Cc2ccc(Cl)cc2)cc1` (centres unmarked), the “hERG current change (%, negative = inhibition) at 10uM” value is reported as 24.8%.
The same measure for `CC1c2c([nH]c3ccccc23)CCC1C(=O)O` (centres unmarked): 22.4%; for `Cc1oc2c(CN3CCCCC3C)c(O)ccc2c(=O)c1-c1ccccc1` (centres unmarked): -27.6%.
For `Cc1nc(S(=O)(=O)Cc2ccccc2Cl)nc2c1CCC2` the value was 24.1%; for `CCC(C)(C)n1nnnc1C(c1cccnc1)N1CCN(c2cccc(C(F)(F)F)c2)CC1` (centres unmarked), -41%.
The same measure for `O=C(Cc1ccc(F)cc1)Nc1c(C(=O)N2CCN(c3ncccn3)CC2)oc2ccccc12`: -56%.
Regarding `COc1ccc(CNC(=O)[C@H](C)NC(=O)N2CCn3c2nc2ccccc23)cc1`, the “hERG current change (%, negative = inhibition) at 10uM” value is reported as -57.7%.
For `Cc1ccc(C(=O)N/N=C2\CCSC2)cc1[N+](=O)[O-]` the value was -2.95%; for `CC(=O)Nc1sc(-c2ccccc2)nc1-c1ccccc1`, 14%; for `COc1ccc(S(=O)(=O)N2CCC(N3CCN(c4ccccc4)CC3)CC2)cc1`, -8.52%.
For `COc1ccc(Nc2ncnc3c2cnn3Cc2ccccc2)cc1` the value was -18.1%.
Regarding `COc1ccc(C)cc1NC(=O)C1CCCN(S(=O)(=O)c2ccc(-n3cnnn3)cc2)C1` (centres unmarked), the “hERG current change (%, negative = inhibition) at 10uM” value is recorded as -69.8%.
For `CCOC(=O)N1CCN(C(=O)c2ccc(OC)c(OC)c2)CC1`, the “hERG current change (%, negative = inhibition) at 10uM” value amounted to 18.5%.
For `CN(C)c1ccc(S(=O)(=O)N2CCCCC2)cc1NC(=O)C1CSC2(C)CCC(=O)N12` (centres unmarked) the value was -22.3%; for `OCC1(CCCc2ccccc2)CCN(C2CCSCC2)CC1`, -80.5%.
With `Cc1ccc2nc(NCC(=O)O)nc(-c3ccccc3)c2c1`, the “hERG current change (%, negative = inhibition) at 10uM” value is given as 4.48%.
The same measure for `CCN(Cc1nc(-c2cccc(Cl)c2)no1)CC1CCCO1` (centres unmarked): 1.7%; for `COc1ccc2[nH]c(CN3CCC(CO)(CCOc4ccccc4)CC3)c(C)c2c1`: -45.3%; for `COc1ccc(OCC(=O)Nc2cccc(C(C)=O)c2)cc1`: -7.29%.
For `O=C(CSc1nc2ccccc2n1CC(=O)N1CCCC1)Nc1ccc2c(c1)OCO2` the value was -37.7%.
For `O=C(Nc1ncccc1O)c1cccc(S(=O)(=O)NCc2ccccc2)c1` the value was -20.3%.
In the case of `O=C(N/C(=C/c1ccccc1)C(=O)N1CCCCC1)c1ccc(Br)o1`, the “hERG current change (%, negative = inhibition) at 10uM” value is given as -7.64%.
For `CCCOc1ccc(C2NC(=S)NC(c3ccccc3)=C2C(=O)Nc2ccc(C)cc2)cc1OC` (centres unmarked) the value was 0.514%; for `COC(=O)CCc1nc2cc(Cl)ccc2n(Cc2ccccc2)c1=O`, -23.1%.
For `CN(CCOc1ccc(Cl)cc1)CC(=O)Nc1ccc(OC(F)(F)F)cc1` the value was 8.27%; for `COCCN(CC1CCCN(C2Cc3ccccc3C2)C1)C(=O)c1ccc(C(C)=O)cc1` (centres unmarked), -78.6%; for `CN(CC(=O)Nc1ccccc1Cl)C(=O)COC(=O)c1nc(Cl)ccc1Cl`, -20%.
Consider `O=C(Nc1ccc2c(c1)OCO2)c1c(F)cccc1F`, for which the “hERG current change (%, negative = inhibition) at 10uM” value is reported as 3.95%.
For `O=C(Nc1cccc(Cl)c1)OCCOc1ccccc1` the value was 23%.

The values above are taken from PMC4336329 (PLoS ONE, 2015).
